Our source for the activation values is PubChem BioAssay AID743287 (Broad Institute, 2014).

Each structure is given as a SMILES string. Among all 370,000 compounds or so, about 2,300 (0.62%) were called active.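 How the source made its calls: active means lowest replicate activation of at least 40%, so every replicate reaches that level; inactive means the rest.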 The full list was thinned out, with actives kept by preference.

This experiment can be described thus: GLuc luminescence reporter in INS-1E cells, primary screen for activators of glucose-dependent secretion of insulin (AID 743287).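 Further: 0% = median of neutral control wells and 100% = median of IBMX positive control wells.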 Conditions: INS-1E GLuc reporter insulin secretion, 2-3 h, at 16.6 µM, stronger effect = higher value.
Take `NC(Cc1ccc(F)cc1)c1csc(Nc2nncc3ccccc23)n1` (stereo unspecified): the activation is -32.2% (inactive). For the molecule `C[C@@H]1CN([C@@H](C)CO)C(=O)c2cccc(NC(=O)C3CC3)c2O[C@@H]1CN(C)C`, the activation is 21.1% (inactive). Next, `COc1cccc(C#Cc2ccc3c(c2)[C@H]2[C@H](CCN2C(=O)CC2CC2)[C@H](CO)N3)c1`: 0.458% (inactive). For `CCC(=O)N(C)C[C@@H]1Oc2ncc(C#Cc3ccccc3)cc2C(=O)N([C@@H](C)CO)C[C@H]1C` the value was -1.97% (inactive); for `COc1ccc(CN(C)C[C@H]2OCCCC[C@H](C)Oc3ccc(NS(=O)(=O)c4ccc(C)cc4)cc3C(=O)N([C@@H](C)CO)C[C@H]2C)cc1`, -29.4% (inactive); for `CCC(=O)N(C)C[C@@H]1Oc2cc(C#CCOC)ccc2S(=O)(=O)N([C@H](C)CO)C[C@H]1C`, 8.1% (inactive). On to `COc1ccc(S(=O)(=O)N2CCOCC2)cc1NC(=O)Cc1c(F)cccc1Cl`, for which the activation is -12.7% (inactive). `COc1ccc(C(=O)N(C)Cc2ccc(OC)c(OC)c2OC)cc1S(=O)(=O)N1CCOCC1`: the activation was -3.04% (inactive).

For the molecule `NC(c1csc(NC(=O)Nc2cccc(C(F)(F)F)c2)n1)C1CCCCC1` (stereo unspecified), the activation is 48.3% (active). With `Cc1ccc(S(=O)(=O)CCC(=O)OCc2ccccc2)cc1`, the activation was -1.88% (inactive).

As to `CC(=O)c1cccc(-c2cnc3c(NC=O)cc(-c4ccc(N5CCN(C)CC5)cc4)cn23)c1`, the activation is 9.93% (inactive). Take `COCC(=O)N1CCC2(CC1)CN(C(=O)Nc1ccccc1F)[C@@H](CO)c1c2c2ccc(OC)cc2n1C`: the activation is -10.5% (inactive). Consider `CCC1OC(C2CC2)CC2=C1C(=O)OC(C)(C)O2` (stereo unspecified), for which the activation is 44.5% (active). Turning to `CCc1nc2c(OCc3ccccc3)cccn2c1N(C)C(=O)c1ccco1`, the activation was 17.3% (inactive).

For `Fc1c(F)c(C(F)(F)F)c(F)c(F)c1N1CCN(c2ccc3nnc(C(F)(F)F)n3n2)CC1`, the activation was 57% (active). As for `C[C@@H]1CN([C@@H](C)CO)C(=O)c2cccc(N(C)C)c2O[C@H]1CN(C)S(=O)(=O)c1cccs1`, the activation was 4.92% (inactive).

As to `C/C(=N/NC(=O)CSc1ccccn1)c1ccc([N+](=O)[O-])cc1`, the activation was 3.45% (inactive). `C[C@@H]1CN([C@@H](C)CO)C(=O)c2cccc(NC(=O)Nc3cccc4ccccc34)c2O[C@@H]1CN(C)CC1CC1`: the activation was 21.1% (inactive). Next, `COc1ccc(CCNC(=O)c2nnc(CS(=O)(=O)c3ccccc3)o2)cc1OC`: 6.41% (inactive); `COc1ccc2c3c([nH]c2c1)[C@H](CO)N(S(=O)(=O)c1cn(C)cn1)CC31CCN(CC2CC2)CC1`: 15.9% (inactive).

On to `Cc1cc(C(=O)Nc2cccc3c2O[C@H](CN(C)C(=O)Nc2ccccc2)[C@@H](C)CN([C@H](C)CO)C3=O)n(C)n1`, for which the activation is 26.8% (inactive).

In the case of `COc1ccccc1S(=O)(=O)N[C@H]1CC[C@@H](CC(=O)NCc2cc(F)cc(F)c2)O[C@H]1CO`, the activation was 6.83% (inactive).

Take `O=C(NCC1CCCCC1)c1cc(S(=O)(=O)N2CCCCC2)ccc1N1CCOCC1`: the activation is -3.7% (inactive).

As for `CO[C@H]1CN(C)C(=O)c2cc(NS(=O)(=O)c3ccccc3C)ccc2OC[C@@H](C)NC[C@@H]1C`, the activation is 2.17% (inactive). Take `Cc1noc(C)c1NC(=O)N(C)C[C@@H]1Oc2c(NC(=O)CCCCCC(=O)Nc3ccccc3N)cccc2C(=O)N([C@H](C)CO)C[C@@H]1C`: the activation is -5.82% (inactive). Next, `O=C(CSc1nc(C2CC2)nc2ccccc12)Nc1ccc2c(c1)OCCO2`: 43.1% (active); `CCC(=O)Nc1ccc2c(c1)C(=O)N(C)C[C@@H](OC)[C@H](C)CN(Cc1cccnc1)[C@@H](C)CO2`: -1.44% (inactive); `COC(=O)C1=C(C)N(Cc2cccc(C(F)(F)F)c2)C(=NCc2cccc(C(F)(F)F)c2)NC1c1ccccc1C(F)(F)F` (stereo unspecified): 23.9% (inactive).

`C[C@@H]1CN(C)C(=O)c2cc([N+](=O)[O-])ccc2O[C@@H]1CN(C)C(=O)OC(C)(C)C`: the activation was 16% (inactive). Next, `Cc1ccnc(NS(=O)(=O)c2ccc(NC(=O)c3ccc(S(=O)(=O)N(C)C)cc3)cc2)n1`: 7.95% (inactive); `O=C(NCCS(=O)(=O)NCc1ccc(Cl)cc1)c1ccccc1`: 18.7% (inactive). On to `COc1ccccc1C(=O)NC(=S)NC12CC3CC(CC(C3)C1)C2`, for which the activation is 41.4% (active). For `CCSc1ccccc1C(=O)Nc1ccc2c(c1)OCO2` the value was -1.24% (inactive). Next, `COc1ccc(NC(=O)N(C)C[C@@H]2Oc3c(NS(=O)(=O)c4cn(C)cn4)cccc3C(=O)N([C@H](C)CO)C[C@@H]2C)cc1`: 8.28% (inactive).

Regarding `COc1ccc(NC(=O)N(C)C[C@H]2Oc3c(NC(=O)Nc4cccc5ccccc45)cccc3C(=O)N([C@H](C)CO)C[C@@H]2C)cc1`, the activation is -5.46% (inactive). For `C[C@@H]1CN([C@H](C)CO)C(=O)Cc2cc(NC(=O)Nc3ccc(C(F)(F)F)cc3)ccc2O[C@@H]1CN(C)S(=O)(=O)c1ccccc1` the value was 7.64% (inactive); for `O=C(C1CCOCC1)N1CC(=O)N2[C@H](CO)[C@H](c3ccc(C#CC4CCCCC4)cc3)[C@H]2C1`, 6.98% (inactive); for `COC(=O)C1=C(C)N(Cc2cccc(C(F)(F)F)c2)C(=NCc2ccccc2)NC1c1ccccc1C(F)(F)F` (stereo unspecified), 198% (active). For the molecule `COc1ccc(CCNS(=O)(=O)c2ccc(Cl)s2)cc1OC`, the activation was 40.9% (active). Next, `CNC[C@H]1Oc2ccc(NC(=O)CCC(F)(F)F)cc2C(=O)N([C@@H](C)CO)C[C@H]1C`: 4.67% (inactive); `O=C(O)CCCN1C(=O)c2ccccc2Sc2ncccc21`: 3.02% (inactive); `Cc1ccc(CNC(=O)c2ccccc2CCc2ccccc2)cc1`: -27.9% (inactive).

As to `Cc1ccc2nc(CN(C)C(=O)[C@@H](Cc3ccccc3)NC(=O)[C@H]3O[C@@H](n4ccc(=O)[nH]c4=O)[C@H](O)[C@@H]3O)[nH]c2c1`, the activation was 42.3% (active). For the molecule `C[C@@H]1CN([C@@H](C)CO)S(=O)(=O)c2ccc(-c3ccncc3)cc2O[C@@H]1CN(C)C(=O)C1CCC1`, the activation is 7.69% (inactive). Next, `NC(=O)COc1ccccc1C(=O)NC12CC3CC(CC(C3)C1)C2`: 17.8% (inactive); `Cc1ccnc(NS(=O)(=O)c2ccc(NC(=O)c3oc4ccc(F)cc4c3C)cc2)n1`: 17.6% (inactive).

`CC1(C(=O)NS(=O)(=O)c2ccccc2)CCN1C(=O)C1CCCCC1` (stereo unspecified): the activation is 4.33% (inactive). Next, `Cc1ccccc1NC(=O)COc1cccc2c1CCNC2=O`: 23.1% (inactive).

Consider `CO[C@@H]1CN(C)C(=O)c2ccc(NS(C)(=O)=O)cc2OC[C@@H](C)N(C(=O)CC2CC2)C[C@@H]1C`, for which the activation is -7.78% (inactive). Next, `CCCc1nc(-c2cc3cc(C)ccc3[nH]c2=O)no1`: 43.8% (active); `C=CCSc1nc(N)cc(=O)[nH]1`: 18% (inactive).
